Epigenetic reg: derepresses silenced GFP reporter in murine cells | Potency, µM (titrated, usually from 53.9 µM), without a hit: at the top dose GFP activation, hits mostly activators | actives 0.2% (n = 280,000) | murine LDR cells, GFP reporter derepression, 30 h; active = well fitted activation curve with a large enough effect; inconclusive = small, poorly fitted or top-dose-only effect; also: potency is read from the fitted curve at half-maximal effect; % of control where 0% means no effect; nearly all actives have a fitted effect of over 60% in size
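Murine LDR cells bearing a silenced CMV-driven GFP reporter were exposed to compound for 30 h at 37 C. After PBS washes, GFP-positive cells (20-120 um objects) counted by laser-scanning microplate cytometry.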
D1 PAM: potentiators of human D1 dopamine receptor. potentiation, % at 10 µM. actives 0.036% (n = 360,000). P21728. HEK293 TREx D1 cells, calcium flux, dopamine EC20 potentiation. AID 504651; in the data active = potentiation above about 30%; also: 0% is about no effect
TRHR agonist: agonists of human TRH receptor; activation, % at 2 µM; TRHR cells, calcium flux fluo-8, FDSS agonist mode; P34981; actives 0.18% (n = 360,000); also: 0% is about no effect
Target sequence (P34981 whole entry, looked up): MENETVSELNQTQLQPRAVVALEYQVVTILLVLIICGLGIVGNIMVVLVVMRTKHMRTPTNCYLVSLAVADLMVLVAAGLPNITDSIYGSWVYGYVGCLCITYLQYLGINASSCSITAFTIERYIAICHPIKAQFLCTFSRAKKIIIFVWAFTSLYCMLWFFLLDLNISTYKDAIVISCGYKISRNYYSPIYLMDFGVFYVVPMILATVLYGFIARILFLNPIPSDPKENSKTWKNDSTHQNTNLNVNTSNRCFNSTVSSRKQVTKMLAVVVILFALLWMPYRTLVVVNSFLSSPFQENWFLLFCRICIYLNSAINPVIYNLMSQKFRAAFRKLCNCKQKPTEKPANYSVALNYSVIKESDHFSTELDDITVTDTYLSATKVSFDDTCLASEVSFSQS
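Fluo-8-loaded TRHR cells; 10 s baseline, compound added, kinetic Ca2+ fluorescence read 1/s, agonist mode.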
D1 antag: blocks dopamine activation of the human D1 receptor. HEK293 TREx D1 cells, calcium flux, dopamine EC80; hits give low values. actives 3.2% (n = 360,000). P21728. AID 504652. activity change, negative = inhibition, % at 10 µM; in the data active = activity change below about -30%; also: % is scaled to controls: 0 for no effect and ±100 for the full control effect
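Inducible Hek293 Trex D1 cells (tetracycline, overnight, 30 C). Calcium dye 30–90 min RT. Antagonist mode: EC80 dopamine added after 180 s compound read.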
TRHR PAM: TRH receptor (human) allosteric enhancement; P34981; TRHR cells, fluo-8 calcium fluorescence, EC20 TRH enhancement; enhancement, % at 2 µM; actives 0.66% (n = 360,000); AID 493056; in the data active = enhancement above about 30%; also: 0% is about no effect
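Enhancer read-out: after compound pinning and an initial kinetic agonist-mode read, an EC20 of TRH (10 nM final) was injected and fluo-8 calcium signal (Ex 480/Em 530) followed at 1 s/cycle for 100 cycles in TRHR-expressing cells.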
D1 agonist: human D1 receptor agonism; HEK293 T-REx D1 cells, calcium flux, agonist mode; actives 1% (n = 360,000); P21728; activation, % at 2 µM; also: 0% is about no effect
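Tetracycline-induced HEK293 TREx D1 cells, force-coupled to calcium signalling, were dye-loaded with a no-wash calcium kit. Compound was pin-added after a 10 s baseline. Fluorescence was read kinetically at 1 cycle/s for 180 s, with calcium rises flagged as agonism.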
* hit, by the source's call; ? = inconclusive; nt = not tested or not shown; [ ] = remark or other dose. Sampled rows, rich in hits. Any-hit rate of the full collection: about 4.6%. Rule as the data show it, unless noted: active = activation above about 30%; inactive = the rest.

SMILES | Epigenetic reg | D1 PAM | TRHR agonist | D1 antag | TRHR PAM | D1 agonist
CCn1ccnc1CN1CCCC(C(=O)c2cc(F)ccc2OC)C1 (stereo not given) | 4µM* | -3 | 0 | 16 | 13 | 3
Cc1ccccc1-c1nn2c(=O)cc(CN3CCN(C(=O)COc4ccccc4Cl)CC3)nc2s1 | 0% | -3 | 0 | -35* | 11 | -2
COc1ccc(N2C(=O)CC(=O)NC2=O)cc1 | 4% | -6 | 0 | -79* | 4 | 1
CCOC(=O)C1=C(N)Oc2c(c(=O)oc3ccccc23)C12C(=O)N(C)c1ccccc12 (stereo not given) | 0% | 0 | 0 | -67* | -3 | 2
CCN1C(=O)/C(=C/c2ccc3c(c2)CCN3CCCCl)C(=O)NC1=S | -2% | 0 | 0 | 1 | -1 | 4
CCNC(=O)NC(=O)C(C)OC(=O)c1c(C)nn(Cc2ccccc2Cl)c1Cl (stereo not given) | 0% | -3 | 0 | -35* | -3 | 5
Nc1ccccc1C(=O)OCC(=O)c1ccc2c(c1)OCCO2 | -2% | -13 | -1 | -33* | 7 | 13
Cc1ccccc1-n1c(/C=C/c2ccc(N(C)C)cc2)nc2ccccc2c1=O | 10µM* | 60* | 93* | 10 | 18 | 197*
C/C(=N\N=C(N)N)c1ccccc1 | 1% | -17 | 1 | -38* | -3 | 1
CNc1ccc2oc(C[C@@H]3OC4(CC[C@@H]3C)O[C@H]([C@@H](C)C(=O)c3ccc[nH]3)[C@H](C)C[C@H]4C)nc2c1C(=O)O (stereo not given in full) | 1% | nt | nt | nt | nt | nt
C[C@H]1CC[C@@]2(NC1)O[C@@H]1C[C@H]3[C@@H]4CC[C@@H]5C[C@@H](O)CC[C@@]5(C)[C@@H]4CC[C@]3(C)[C@@H]1[C@@H]2C | 1%[16.9 µM] | nt | nt | nt | nt | nt
CC(C)(C)N1C(=O)NC(=O)/C(=C\c2ccc3c(c2)CCN3CCCCl)C1=O | -1% | -1 | 1 | -32* | -1 | 1
CCc1ccc(N2C(=O)NC(=O)C(CCc3ccncc3)(CCc3ccncc3)C2=O)cc1 | 0% | 1 | 0 | -1 | 1 | 2
CCOc1ccc(N2C(=O)/C(=C/c3ccc(C)o3)C(=O)NC2=S)cc1 | nt | -5 | 0 | 4 | -6 | 4
CN1/C(=C\C=C2C(=O)NC(=O)NC2=O)C(C)(C)c2ccccc21 | ? | -1 | 101* | 1 | 0 | 107*
COc1cc(/C=C2\C(=O)NC(=O)N(c3ccccc3)C2=O)cc(OC)c1O | -1% | -7 | 1 | -4 | -3 | 1
Cc1ccc2c(c1)C1CN(C)CCC1N2C(=O)Nc1cccc(C(F)(F)F)c1 (stereo not given) | -2% | -4 | 2 | nt | 9 | 23
C[C@H](N)Cc1cnc[nH]1 | 0% | nt | nt | nt | nt | nt
COP(N)(=O)SC (stereo not given) | 22% | nt | nt | nt | nt | nt
O=S(=O)(NC1CCCCC1)OCC(Cl)(Cl)Cl | nt | -3 | 0 | -34* | -6 | 1
CC(=O)Nc1ccccc1C(=O)OCC(=O)c1ccc2ccccc2c1 | 4% | -8 | -1 | 6 | -3 | 23
CC(Cc1ccccc1Sc1ccc(O)cc1)N(C)C (stereo not given) | -1% | -22 | 0 | -48* | 2 | 15
O=C1NC(=O)N(c2ccc3c(c2)OCO3)C(=O)/C1=C/c1ccc(N2CCCC2)o1 | 7% | -7 | 13 | 4 | -7 | 33*
Cc1ccc(-n2nc3c(N4CCC(C(=O)NCCc5ccccc5)CC4)nnc(C)c3c2C)cc1 | ? | -3 | 0 | -72* | 2 | 5
COc1ccc(Cc2nccc3cc(OC)c(OC)cc23)cc1OC | -3% | -3 | 0 | -32* | -5 | 8
O=C(Nc1ccc(C(F)(F)F)cc1)OC1CN2CCC1CC2 (stereo not given) | 1% | -3 | 4 | -5 | 3 | 30*
O=C1NC(=O)N(c2ccc3c(c2)OCO3)C(=O)/C1=C/c1cccs1 | 22µM* | -2 | 1 | 18 | 0 | -1
